D2 antagonist = antagonists of human D2 dopamine receptor; P14416; HEK293 TREx D2 cells, calcium flux, dopamine EC80; inhibition, % at 10 µM; 340,000 tested, 2% active; AID 485344; in the data active = inhibition above about 30%; inactive = below that, where a call was filed; also: 0% is about no effect
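Cells plated overnight at 30 C with tetracycline; no-wash calcium dye, 30–90 min RT; 10 s baseline; compound pinned; 180 s read; EC80 dopamine added; another 180 s read.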
D2 PAM-1 = positive allosteric modulators of human D2 dopamine receptor | potentiation, % (no concentration beside the values) | 360,000 tested, 0.23% active | DiscoveRx D2 beta-arrestin cells, luminescence, 90 min; 100% = 57 uM dopamine signal | P14416 | AID 624464; in the data active = potentiation above about 50%; inconclusive = mostly about 30% to 49%
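PathHunter D2 cells, attached overnight at 37 deg C, received compound in DMSO plus dopamine at EC20 (50 nM final) for 90 min at 37 deg C. Beta-arrestin recruitment was read as luminescence after 1 h with detection reagent at ambient temperature.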
D2 PAM-2 = D2 dopamine receptor (human) potentiation; P14416; 340,000 tested, 0.34% active; potentiation, % at 10 µM; AID 485347; HEK293 T-REx D2, calcium flux, EC20 dopamine potentiation;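 active = potentiation over 3 SD above the plate norm, cut at about 30% in these data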; also: 0% is about no effect
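Primary screen. Calcium kinetics in induced HEK293 T-REx D2 cells: compound pre-addition 180 s, EC20 dopamine, 180 s more.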
D2 ag-1 = agonists of human D2 dopamine receptor. P14416. HEK293 T-REx D2 cells, calcium flux agonist mode. activation, % at 2 µM. 340,000 tested, 0.53% active. AID 485358;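 active = activation over 3 SD above normal in the single-dose calcium agonist read, cut at about 30% in these data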; also: 0% is about no effect
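Agonism is scored from calcium flux in a force-coupled, inducible HEK293 cell line expressing D2, read kinetically for 180 s after compound addition against dopamine controls.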
D2 ag-2 = human D2 receptor agonism in beta-arrestin assay. 360,000 tested, 0.084% active. activation, % (concentration not given with the values). P14416. DiscoveRx PathHunter D2 beta-arrestin, luminescence, 90 min; 100% = 57 uM dopamine signal; in the data active = activation above about 40%; inconclusive = between about 15% and that limit
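Agonist mode: compounds alone added to overnight-plated D2 PathHunter cells for 90 min at 37 C, with 57 uM final dopamine (EC100) defining full response. Beta-arrestin recruitment detected by chemiluminescent reagent, read after 1 h at ambient temperature.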
D3 ag = confirmation of human D3 dopamine receptor agonists, beta-arrestin; shares compounds with D2 ag-1; DiscoveRx D3 beta-arrestin cells, luminescence, 90 min; Potency, µM (titrated, usually from 76.9 µM), for inactives: at the top dose activation, actives largely listed as activators; 2,300 tested, 4% active; AID 720506;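 also: potency is read from the fitted curve at half-maximal effect; 100% = dopamine control response; nearly all actives have a fitted effect of over 70% in size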
Target sequence (P35462 whole entry, looked up): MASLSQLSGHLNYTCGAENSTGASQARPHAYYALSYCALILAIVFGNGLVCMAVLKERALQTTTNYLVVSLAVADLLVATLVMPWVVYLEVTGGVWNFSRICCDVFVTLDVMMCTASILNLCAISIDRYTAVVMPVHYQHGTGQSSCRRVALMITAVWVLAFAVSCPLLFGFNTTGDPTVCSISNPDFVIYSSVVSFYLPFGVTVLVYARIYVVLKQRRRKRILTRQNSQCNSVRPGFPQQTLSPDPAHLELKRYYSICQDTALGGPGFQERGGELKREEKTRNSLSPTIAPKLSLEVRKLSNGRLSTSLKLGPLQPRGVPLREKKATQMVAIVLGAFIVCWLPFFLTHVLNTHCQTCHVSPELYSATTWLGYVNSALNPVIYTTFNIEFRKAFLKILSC
D2 ag-3 = D2 receptor agonism, beta-arrestin counterscreen | shares compounds with D2 ag-1 | DiscoveRx PathHunter D2 beta-arrestin, luminescence, 90 min; response scale: percent relative to full dopamine signal | Potency, µM (titrated, usually from 76.9 µM), inactives show at the highest dose activation, usual class: activators | 2,300 tested, 5.9% active; also: potency is read from the fitted curve at half-maximal effect; % of control where 0% means no effect; nearly all actives have a fitted effect of over 70% in size
Active calls of the source: *; ? = inconclusive; / = not tested or not shown; ! = repeats disagree. This is a sample that favours compounds with a hit; in the whole collection about 2.4% have one here. Unless noted, calls follow the shape of the dose curve; as a rule, active = well fitted activation curve with a large enough effect; inconclusive = small, poorly fitted or top-dose-only effect; inactive = flat fitted curve, though single readings scatter.

SMILES	D2 antagonist	D2 PAM-1	D2 PAM-2	D2 ag-1	D2 ag-2	D3 ag	D2 ag-3
O=C(Nc1ccc2ccccc2c1)N1CCCN(CCOc2ccccc2)CC1	-0.6	-6.1	-21.9	38.0*	2.6	10.2%	1.2%
O=C(CCc1nc2ccccc2c(=O)[nH]1)N1CCN(C/C=C/c2ccccc2)CC1	9.9	-10.7	-31.1	18.8	4.1	16.1%	?
CN(CC(=O)Nc1ccc(F)cc1)C(=O)Cn1c(=O)oc2ccccc21	11.0	4.6	5.4	-0.1	3.2	-4.6%	-1.8%
COc1ccc(-c2cc(C(=O)Nc3cccc(O)c3)on2)cc1OC	/	/	4.8	0.8	/	/	/
Nc1nonc1-n1nnc(C(=O)N/N=C/c2ccc(F)cc2)c1-c1ccc2c(c1)OCO2	/	-2.8	/	/	-5.1	3.3%	-3.2%
O=C(CCC(=O)c1ccccc1)NCCc1c[nH]c2ccccc12	5.1	-12.9	-20.1	66.2*	3.5	13.7%	5.5%
CCOc1ccc(/C=N/NC(=O)c2ccc(O)cc2)cc1CN1CC2CC(C1)c1cccc(=O)n1C2 (stereo unspecified)	/	-2.2	-3.7	/	4.0	-7.8%	-2.0%
Cc1ccc(-n2ncc3c(N4CCCC4)ncnc32)c(C)c1	10.8	-12.6	-4.4	1.3	-2.9	/	/
CCN(CC)c1cc(C)c2cc(NC(=O)/C=C/c3ccccc3OC(C)C)ccc2n1	/	/	-8.2	-0.8	/	/	/
CCc1ccccc1NC(=O)C1CCCN(c2ncnc3onc(C)c23)C1 (stereo unspecified)	/	/	-13.4	0.4	/	/	/
CC(=O)Nc1cccc(NC(=O)CSc2cn(CC(=O)N(C(C)C)C(C)C)c3ccccc23)c1	/	/	-5.5	2.6	/	/	/
COc1cc(CNc2ncc(-c3ccc(Br)cc3)n2C)cc(OC)c1OC	2.3	-3.9	-10.9	-1.0	-0.3	/	/
Cn1c(SCC(=O)c2ccc3c(c2)NC(=O)CO3)nc2ccccc21	-13.0	-4.6	2.9	2.2	4.8	/	/
Cc1cccc(NC(=O)CSc2nc3n[nH]c(C)c3c(=N)n2-c2cccc(Cl)c2)c1	/	/	-9.2	0.9	/	/	/
CC(C)Cc1nnc(NS(=O)(=O)c2ccccc2)s1	/	-11.2	/	/	-0.7	/	/
CCCCCCc1cc2cc(S(=O)(=O)c3ccc(Cl)cc3)c(=O)oc2cc1O	/	3.3	-5.5	/	1.7	/	/
Cc1ccc(N(CC(C)C)S(=O)(=O)c2nnc(NC(=O)c3cccs3)s2)cc1	/	/	-10.2	2.1	/	/	/
CN(CC(=O)Nc1ccccc1C(F)(F)F)C(=O)c1ccccc1Sc1ccccc1C#N	-6.6	-2.6	4.8	-0.3	2.6	/	/
CC(=O)N1c2ccc(S(=O)(=O)NCC3CCC(C(=O)Nc4cc(C)cc(C)c4)CC3)cc2CC1C (stereo unspecified)	/	/	/	0.1	/	/	/
CCOC(=O)c1c(NC(=O)CSc2cn(CCNC(=O)c3c(F)cccc3F)c3ccccc23)sc2c1CCC2	/	/	-2.1	0.3	/	/	/
COCc1c(C(=O)N2CCN(Cc3ccc4c(c3)OCO4)CC2)oc2ccccc12	70.5*	15.5	-21.0	69.7*	45.5*	14.8%	10µM*
CC1(C)S[C@@H]2[C@H](NC(=O)[C@H](N)c3ccccc3)C(=O)N2[C@H]1C(=O)O	-20.1	0.8	3.5	1.0	-5.6	/	/
CCc1ccc2c(CC(=O)NNC(=O)c3ccncc3)coc2c1	-3.7	2.2	-5.0	0.1	4.6	-2.2%	-4.6%
Clc1ncc(CN2CCN(c3ccccc3)CC2)s1	83.7*	8.6	-26.0	74.7*	47.5*	?	5.01µM*
CCc1ccc(-n2nc(CO)c(C(=O)NC(C)c3ccc(Cl)cc3)n2)cc1 (stereo unspecified)	/	/	0.4	-0.5	/	/	/
SMILES	D2 antagonist	D2 PAM-1	D2 PAM-2	D2 ag-1	D2 ag-2	D3 ag	D2 ag-3
COc1ccccc1-c1nnc(C2CCN(S(=O)(=O)c3ccc(CC(C)C)cc3)CC2)o1	/	/	-3.3	-0.6	/	/	/
N#Cc1ccsc1NC(=O)CN1CCN(c2ccccn2)CC1	30.8*	5.3	-6.8	40.9*	?	?	?
Cc1cc(OCCN2CCOCC2)ccc1Cl	46.5*	-6.6	-1.6	0.4	4.8	/	/
CCOC(=O)[C@H]1[C@H]2COc3cc(OC)ccc3[C@@H]2N2C(=O)CN(Cc3ccco3)C(=O)[C@@]12C	-4.7	-2.1	6.0	-0.1	0.8	-5.3%	-4.1%
O=C(c1ccco1)N1CCN(Cc2ccccc2Br)CC1	78.5*	?	-30.6	75.6*	?	?	50.1µM*
Cc1ccc(S(=O)(=O)N2CCN(C(=O)CN3CCc4ccccc4C3)CC2)cc1	3.1	-11.6	-17.5	15.1	2.0	/	/
COc1ccccc1CNC(=O)COC(=O)CSc1ccc(C)c(C)c1	-4.6	-11.7	-5.0	-0.4	-3.3	-7.0%	-4.9%
c1cncc(CSc2ccc(-c3cccnc3)nn2)c1	12.0	2.6	2.8	1.4	1.5	/	/
CCOC(=O)c1ccc2c(c1)N(Cc1cccc(C(F)(F)F)c1)C(=O)c1ccccc1S2(=O)=O	/	/	-1.6	0.4	/	/	/
Cn1cc[nH]c1=S	-4.0	10.7	-11.8	25.2	-3.9	-2.8%	-3.7%
CC1(NC(=S)Nc2ccc3ccccc3c2)CCS(=O)(=O)C1 (stereo unspecified)	36.6*	2.6	-21.9	0.9	1.6	-1.3%	0.5%
Cc1ccc(NC(=O)Cn2ccn(-c3ccc(F)c(F)c3)c(=O)c2=O)cc1C	/	/	-1.9	0.5	/	/	/
CCn1nc(C(=O)N2CCN(Cc3ccc4c(c3)OCO4)CC2)c2ccccc2c1=O	16.3	-9.9	-23.7	50.1*	-2.2	-9.5%	3.3%
Clc1ccc(CN2CCN(c3ccccc3)CC2)cn1	89.9*	11.0	-21.8	74.1*	?	?	?
Cc1cccc(Cn2nc(C)n3c(cc4cc(C)ccc43)c2=O)c1	/	/	-9.7	/	/	/	/
CCCCNCCOc1ccccc1-c1ccccc1	69.5*	-30.7	-18.7	27.8	-7.3	-24.6%	7.6%
CC(CCN1CCN(c2ccccc2)CC1)c1ccccc1 (stereo unspecified)	72.6*	-24.5	-26.5	30.7*	6.0	-3.6%	12.9%
CC(=O)N1c2ccc(S(=O)(=O)N3CCC(C(=O)Nc4cccc(C)c4)CC3)cc2CC1C (stereo unspecified)	-6.3	-35.5	15.3	-0.6	-1.5	/	/
CN(Cc1ccccc1)C(=O)CSc1nc(-c2ccc(F)cc2)cc(C(F)(F)F)n1	/	/	-7.2	-0.5	/	/	/
COc1cc2[nH]c(=S)nc(NCC3CCCO3)c2cc1OC (stereo unspecified)	32.5*	-7.5	4.1	-0.1	-1.2	1.4%	-6.0%

Compound activity (PubChem)
